{"source": "the supplement of paper PMC7366291", "settings_in_all_cases": "25 µM; exposure: 24-48 hpf", "key": {"[1]": {"test_system": "Danio rerio Tg(wt1b:EGFP) embryo, pronephros", "assay": "glomerular separation, fold change vs DMSO control; higher = glomeruli further apart (abnormal)", "outline": "(§1)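 Distances and angles describing the pronephros were computed by a Fiji macro from 16 reference points set manually on maximum projections of dorsal images. These images came from dechorionated Tg(wt1b:EGFP) zebrafish embryos held in agarose-filled 96-well plates after exposure to 25 μM compound in 0.5% DMSO, in HEPES-buffered E3 with 0.003% PTU, from 24 to 48 hpf at 28.5°C. Any value more than 2 SD from the feature mean was excluded. Features are stated as fold change relative to the mean of same-day DMSO-treated embryos.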"}, "[2]": {"test_system": "Danio rerio Tg(wt1b:EGFP) embryo, pronephros", "assay": "glomerular width (mean of left and right), fold change vs DMSO control; higher = wider glomerulus", "outline": "as §1"}, "[3]": {"test_system": "Danio rerio Tg(wt1b:EGFP) embryo, pronephros", "assay": "fraction of imaged embryos annotated as normal kidney; higher = less nephrotoxic; extreme values may be limits of the assay", "outline": "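Dechorionated Tg(wt1b:EGFP) zebrafish embryos were incubated with 25 μM compound in 0.5% DMSO, 5 mM HEPES-buffered E3 and 0.003% PTU from 24 to 48 hpf at 28.5°C. Pronephroi were then imaged by widefield fluorescence, and the fraction of embryos per treatment assigned by hand to the normal-kidney category is given.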"}, "[4]": {"test_system": "Danio rerio Tg(wt1b:EGFP) embryo, pronephros", "assay": "pronephric angle neck segment to proximal convoluted tubule (mean of left and right), fold change vs DMSO control; higher = larger pronephric angle", "outline": "as §1"}}, "note": "Structures can show the parent of a compound that is named as a salt. ± gives the standard deviation or the standard deviation of the averaged measurements."}
{"smiles": "CCC1=C[C@H]2CN3CCc4c([nH]c5ccccc45)[C@](C(=O)OC)(C2)[C@H]13", "note": "[Catharanthine]", "values": [{"measurement": "glomerular separation", "setting": "[1]", "result": "0.982 ± 0.32"}, {"measurement": "glomerular width", "setting": "[2]", "result": "1.07 ± 0.1"}, {"measurement": "fraction of imaged embryos annotated as normal kidney", "setting": "[3]", "result": 0.833}, {"measurement": "pronephric angle neck segment", "setting": "[4]", "result": "1 ± 0.032"}]}
{"smiles": "Cc1cccc(C)c1NC1=NCCCS1", "note": "[Xylazine]", "values": [{"measurement": "glomerular separation", "setting": "[1]", "result": "0.757 ± 0.26"}, {"measurement": "glomerular width", "setting": "[2]", "result": "0.997 ± 0.018"}, {"measurement": "fraction of imaged embryos annotated as normal kidney", "setting": "[3]", "result": 0.833}, {"measurement": "pronephric angle neck segment", "setting": "[4]", "result": "0.966 ± 0.057"}]}
{"smiles": "O=C(CCCN1CCC(n2c(=O)[nH]c3ccccc32)CC1)c1ccc(F)cc1", "note": "[Benperidol]", "values": [{"measurement": "glomerular separation", "setting": "[1]", "result": "1.04 ± 0.25"}, {"measurement": "glomerular width", "setting": "[2]", "result": "0.951 ± 0.034"}, {"measurement": "fraction of imaged embryos annotated as normal kidney", "setting": "[3]", "result": 0.917}, {"measurement": "pronephric angle neck segment", "setting": "[4]", "result": "0.992 ± 0.033"}]}
{"smiles": "CC(C)CC(N(C)C)C1(c2ccc(Cl)cc2)CCC1", "note": "(stereo not given) [Sibutramine hydrochloride]", "values": [{"measurement": "glomerular separation", "setting": "[1]", "result": "0.986 ± 0.37"}, {"measurement": "glomerular width", "setting": "[2]", "result": "0.995 ± 0.021"}, {"measurement": "fraction of imaged embryos annotated as normal kidney", "setting": "[3]", "result": 0.417}, {"measurement": "pronephric angle neck segment", "setting": "[4]", "result": "1.08 ± 0.054"}]}
{"smiles": "COc1ccc2c(c1)[C@]13CCCC[C@@H]1[C@H](C2)N(C)CC3", "note": "[Dextromethorphan hydrobromide monohydrate]", "values": [{"measurement": "glomerular separation", "setting": "[1]", "result": "1.03 ± 0.23"}, {"measurement": "glomerular width", "setting": "[2]", "result": "0.9098 ± 0.004"}, {"measurement": "fraction of imaged embryos annotated as normal kidney", "setting": "[3]", "result": 0.833}, {"measurement": "pronephric angle neck segment", "setting": "[4]", "result": "1.04 ± 0.036"}]}
{"smiles": "CCC1(c2cccc(O)c2)CCCCN(C)C1", "note": "(stereo not given) [Meptazinol hydrochloride]", "values": [{"measurement": "glomerular separation", "setting": "[1]", "result": "1.01 ± 0.35"}, {"measurement": "glomerular width", "setting": "[2]", "result": "0.967 ± 0.024"}, {"measurement": "fraction of imaged embryos annotated as normal kidney", "setting": "[3]", "result": 0.917}, {"measurement": "pronephric angle neck segment", "setting": "[4]", "result": "0.984 ± 0.06"}]}
{"smiles": "CCC(COC(=O)c1cc(OC)c(OC)c(OC)c1)(c1ccccc1)N(C)C", "note": "(stereo not given) [Trimebutine]", "values": [{"measurement": "glomerular separation", "setting": "[1]", "result": "0.875 ± 0.36"}, {"measurement": "glomerular width", "setting": "[2]", "result": "0.9518 ± 0.0092"}, {"measurement": "fraction of imaged embryos annotated as normal kidney", "setting": "[3]", "result": 0.917}, {"measurement": "pronephric angle neck segment", "setting": "[4]", "result": "1.01 ± 0.012"}]}
{"smiles": "CN1CCN(C(=O)OC2c3nccnc3C(=O)N2c2ccc(Cl)cn2)CC1", "note": "(stereo not given) [Zopiclone]", "values": [{"measurement": "glomerular separation", "setting": "[1]", "result": "1.06 ± 0.41"}, {"measurement": "glomerular width", "setting": "[2]", "result": "0.93 ± 0.014"}, {"measurement": "fraction of imaged embryos annotated as normal kidney", "setting": "[3]", "result": 1}, {"measurement": "pronephric angle neck segment", "setting": "[4]", "result": "0.98709 ± 0.00059"}]}
{"smiles": "CN1CCC2(C)c3cc(O)ccc3N(C)C12", "note": "(single isomer, unassigned; (-)) [(-)-Eseroline fumarate salt]", "values": [{"measurement": "glomerular separation", "setting": "[1]", "result": "0.883 ± 0.34"}, {"measurement": "glomerular width", "setting": "[2]", "result": "1.01 ± 0.025"}, {"measurement": "fraction of imaged embryos annotated as normal kidney", "setting": "[3]", "result": 0.917}, {"measurement": "pronephric angle neck segment", "setting": "[4]", "result": "1.02 ± 0.043"}]}
{"smiles": "CN1[C@@H]2CC[C@H]1C[C@@H](OC(=O)C(CO)c1ccccc1)C2", "note": "(stereo not given in full) [Atropine sulfate monohydrate]", "values": [{"measurement": "glomerular separation", "setting": "[1]", "result": "1.25 ± 0.3"}, {"measurement": "glomerular width", "setting": "[2]", "result": "1.04 ± 0.011"}, {"measurement": "fraction of imaged embryos annotated as normal kidney", "setting": "[3]", "result": 1}, {"measurement": "pronephric angle neck segment", "setting": "[4]", "result": "1 ± 0.063"}]}
